Measurements as given in PubChem BioAssay (EPA / NIEHS).
Results filed as inconclusive are left out. Active and inactive are the calls of the source. The calls were made as follows, unless noted: active = hit-call score of the fitted dose curve at least 0.9, where 1 is the maximum; inactive = score below 0.9.

The compounds below were run on Monokine induced gamma interferon (MIG), CXCL9 (gene 4283) (assay: BSK_3C_MIG: BioMAP Diversity Plus: 3C Assay for Monokine induced gamma interferon (MIG) Biomarker Activity (AID 2283021;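 as to AC50: MIG protein level measured by immunoassay in the treated endothelial cultures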)). Conditions: primary human endothelial cells (HUVEC); actives raise or lower the signal.
Method in brief: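 Endothelial primary cells (human umbilical vein) are dosed with test chemical in the 3C system. MIG levels are measured by ELISA at 24 h and fitted in both directions relative to DMSO.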
With OCCOc1ccccc1 the outcome was “inactive”.
In the case of Cc1cc(C)nc(NC(=O)NS(=O)(=O)c2ccccc2C(=O)OC2COC2)n1, the outcome is reported as “inactive”.
For COP(=S)(OC)Oc1ccc(SC)c(C)c1, the outcome was “inactive”.
For C#CCN1C(=O)COc2cc(F)c(N3C(=O)C4=C(CCCC4)C3=O)cc21, the outcome was “inactive”.
In the case of O=C(O)CCCOc1ccc(Cl)cc1Cl, the outcome is reported as “inactive”.
With N#Cc1c(Cl)c(Cl)c(Cl)c(C#N)c1Cl the AC50 was 2.06 µM (active).
With CCS(=O)(=O)c1cccnc1S(=O)(=O)NC(=O)Nc1nc(OC)cc(OC)n1 the outcome was “inactive”.
With CC[C@H](C)[C@H]1O[C@]2(C=C[C@@H]1C)C[C@@H]1C[C@@H](C/C=C(\C)[C@@H](O[C@H]3C[C@H](OC)[C@@H](O[C@H]4C[C@H](OC)[C@@H](O)[C@H](C)O4)[C@H](C)O3)[C@@H](C)/C=C/C=C3\CO[C@@H]4[C@H](O)C(C)=C[C@@H](C(=O)O1)[C@]34O)O2 (tested in a mixture with another compound) the AC50 was 12.1 µM (active).
For CCC(C)Nc1c([N+](=O)[O-])cc(C(C)(C)C)cc1[N+](=O)[O-] (configuration not stated), the outcome was “inactive”.
In the case of CNC(=O)CSP(=S)(OC)OC, the outcome is reported as “inactive”.
In the case of O=S1OCC2C(CO1)C1(Cl)C(Cl)=C(Cl)C2(Cl)C1(Cl)Cl (configuration not stated), the AC50 is reported as 36 µM (active).
For O=[N+]([O-])/N=C1\NCCN1Cc1ccc(Cl)nc1, the outcome was “inactive”.
COC(=O)c1ccccc1S(=O)(=O)NC(=O)Nc1nc(C)nc(OC)n1 was tested, and the outcome was “inactive”.
CCOCN(C(=O)CCl)c1c(C)cccc1CC was tested, and the outcome was “inactive”.
CCN(CC)C(=O)SCc1ccc(Cl)cc1 was tested, and the outcome was “inactive”.
For [2H]C1([2H])[n+]2ccccc2-c2cccc[n+]2C1([2H])[2H], the outcome was “inactive”.
For O=S(=O)(O)C(F)(F)C(F)(F)C(F)(F)C(F)(F)C(F)(F)C(F)(F)C(F)(F)C(F)(F)F, the outcome was “inactive”.
For CNC(=O)/C=C(\C)OP(=O)(OC)OC, the outcome was “inactive”.
With CC1(C)C(C=C(Cl)Cl)C1C(=O)OC(C#N)c1ccc(F)c(Oc2ccccc2)c1 (configuration not stated) the outcome was “inactive”.
With CC(C)(C)C(O)C(Oc1ccc(Cl)cc1)n1cncn1 (configuration not stated) the outcome was “inactive”.
In the case of O=C1c2ccccc2C(=O)N1SC(Cl)(Cl)Cl, the outcome is reported as “inactive”.
In the case of O=C(O)C(F)(F)C(F)(F)C(F)(F)C(F)(F)C(F)(F)C(F)(F)C(F)(F)F, the outcome is reported as “inactive”.
CC(C)OC(=O)Nc1cccc(Cl)c1 was tested, and the outcome was “inactive”.
With Oc1cc(Cl)ccc1Oc1ccc(Cl)cc1Cl the AC50 was 32.6 µM (active) [middle of 4 runs].
In the case of Clc1ccccc1-c1nnc(-c2ccccc2Cl)nn1, the outcome is reported as “inactive”.
In the case of COP(=S)(OC)Oc1ccc([N+](=O)[O-])cc1, the outcome is reported as “inactive”.

What follows are compounds tested against human Vitamin D Receptor (VDR), VDR (gene 7421) (UniProt P11473) (assay: ATG_VDR_TRANS: Attagene TRANS-FACTORIAL HepG2 Assay for human Vitamin D Receptor (VDR) (AID 2283022; active = hit-call score of the fitted dose curve at least 0.9, where 1 is the maximum)). Conditions: not given.
Sequence of human Vitamin D Receptor (VDR), VDR (gene 7421) (P11473 whole entry, looked up, the tested form may be a part): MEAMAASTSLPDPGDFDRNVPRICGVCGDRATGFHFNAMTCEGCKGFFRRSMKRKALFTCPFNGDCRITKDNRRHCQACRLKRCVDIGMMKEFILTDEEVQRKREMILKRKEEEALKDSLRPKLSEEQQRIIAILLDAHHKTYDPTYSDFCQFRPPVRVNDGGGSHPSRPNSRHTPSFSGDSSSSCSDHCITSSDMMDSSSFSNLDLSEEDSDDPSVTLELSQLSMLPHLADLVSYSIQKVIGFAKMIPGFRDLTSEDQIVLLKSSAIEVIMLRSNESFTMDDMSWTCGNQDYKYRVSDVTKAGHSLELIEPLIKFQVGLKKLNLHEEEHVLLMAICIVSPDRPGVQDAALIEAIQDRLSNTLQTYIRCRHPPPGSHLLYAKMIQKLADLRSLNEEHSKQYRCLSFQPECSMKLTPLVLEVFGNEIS
Method in brief: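 Fluorescence of labelled reporter cDNA fragments, resolved by capillary electrophoresis, gives mRNA induction after 24 h treatment of HepG2 cells carrying transfected Gal4-fusion reporter units. Activity is fitted in the positive direction with DMSO as baseline.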
For OCCOc1ccccc1, the outcome was “inactive”.
Cc1cc(C)nc(NC(=O)NS(=O)(=O)c2ccccc2C(=O)OC2COC2)n1 was tested, and the outcome was “inactive”.
COP(=S)(OC)Oc1ccc(SC)c(C)c1 was tested, and the outcome was “inactive”.
With C#CCN1C(=O)COc2cc(F)c(N3C(=O)C4=C(CCCC4)C3=O)cc21 the outcome was “inactive”.
For O=C(O)CCCOc1ccc(Cl)cc1Cl, the outcome was “inactive”.
With N#Cc1c(Cl)c(Cl)c(Cl)c(C#N)c1Cl the outcome was “inactive”.
For CCS(=O)(=O)c1cccnc1S(=O)(=O)NC(=O)Nc1nc(OC)cc(OC)n1, the outcome was “inactive”.
For CC[C@H](C)[C@H]1O[C@]2(C=C[C@@H]1C)C[C@@H]1C[C@@H](C/C=C(\C)[C@@H](O[C@H]3C[C@H](OC)[C@@H](O[C@H]4C[C@H](OC)[C@@H](O)[C@H](C)O4)[C@H](C)O3)[C@@H](C)/C=C/C=C3\CO[C@@H]4[C@H](O)C(C)=C[C@@H](C(=O)O1)[C@]34O)O2 (tested in a mixture with another compound), the outcome was “inactive”.
For CCC(C)Nc1c([N+](=O)[O-])cc(C(C)(C)C)cc1[N+](=O)[O-] (configuration not stated), the outcome was “inactive”.
CNC(=O)CSP(=S)(OC)OC was tested, and the outcome was “inactive”.
O=S1OCC2C(CO1)C1(Cl)C(Cl)=C(Cl)C2(Cl)C1(Cl)Cl (configuration not stated) was tested, and the outcome was “inactive”.
For O=[N+]([O-])/N=C1\NCCN1Cc1ccc(Cl)nc1, the outcome was “inactive”.
For COC(=O)c1ccccc1S(=O)(=O)NC(=O)Nc1nc(C)nc(OC)n1, the outcome was “inactive”.
For CCOCN(C(=O)CCl)c1c(C)cccc1CC, the outcome was “inactive”.
With CCN(CC)C(=O)SCc1ccc(Cl)cc1 the outcome was “inactive”.
In the case of [2H]C1([2H])[n+]2ccccc2-c2cccc[n+]2C1([2H])[2H], the outcome is reported as “inactive”.
O=S(=O)(O)C(F)(F)C(F)(F)C(F)(F)C(F)(F)C(F)(F)C(F)(F)C(F)(F)C(F)(F)F was tested, and the outcome was “inactive”.
CNC(=O)/C=C(\C)OP(=O)(OC)OC was tested, and the outcome was “inactive”.
CC1(C)C(C=C(Cl)Cl)C1C(=O)OC(C#N)c1ccc(F)c(Oc2ccccc2)c1 (configuration not stated) was tested, and the outcome was “inactive”.
With CC(C)(C)C(O)C(Oc1ccc(Cl)cc1)n1cncn1 (configuration not stated) the outcome was “inactive”.
O=C1c2ccccc2C(=O)N1SC(Cl)(Cl)Cl was tested, and the outcome was “inactive”.
For O=C(O)C(F)(F)C(F)(F)C(F)(F)C(F)(F)C(F)(F)C(F)(F)C(F)(F)F, the outcome was “inactive”.
For CC(C)OC(=O)Nc1cccc(Cl)c1, the outcome was “inactive”.
In the case of Oc1cc(Cl)ccc1Oc1ccc(Cl)cc1Cl, the outcome is reported as “inactive”.
For Clc1ccccc1-c1nnc(-c2ccccc2Cl)nn1, the outcome was “inactive”.
In the case of COP(=S)(OC)Oc1ccc([N+](=O)[O-])cc1, the outcome is reported as “inactive”.
